Experimental data taken from PubChem BioAssay.
The source made the active and inactive calls.

Assay: growth of efflux-deficient E. coli DRC39 – strain DRC39, OD650, 48 h, E. coli filamentation inducers, primary screen (AID 1179);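 note: screen aims at cell division blockers that make cells filament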
Details: E. coli DRC39 delta-acrAB growth, higher = more signal, called active from +8 up or from −8 down

z-score, inactive:
[N-]=[N+]=NCc1ccccc1C[C@@]1(C(=O)N2CCOCC2)N=C(c2ccc(OCCCO)cc2)O[C@@H]1c1ccccc1CN=[N+]=[N-] 1.06
O=C(NCc1ccccc1)[C@]1(CCS(=O)(=O)c2ccccc2)N=C(c2ccc(OCCCO)cc2)O[C@@H]1c1ccccc1 1.05
O=C1c2ccccc2[C@@]2(Cc3ccccc3N(Cc3ccccc3)C2=O)[C@H](c2ccc(CO)cc2)N1C1CCCCC1 0.256
COc1ccc(C(O)C2C=CC3C(=O)N(C)C(=O)C3N2Nc2ccccc2)cc1OCc1ccccc1 (stereo unspecified) -1.05
CCCNC(=O)[C@@]1(c2ccc([N+](=O)[O-])cc2)CC(=O)N(CC23CC4CC(CC(C4)C2)C3)[C@@H]1c1ccc(CO)cc1 -0.391
O=C1O[C@@H](c2ccccc2)[C@@H](c2ccccc2)N2[C@@H](c3ccc(O)cc3)[C@]3(C(=O)Nc4ccc(C#CC5(O)CCCCCC5)cc43)[C@@H](C(=O)N3CCCCCCC3)[C@H]12 0.38
CC(C)CNC(=O)[C@@H]1c2ccccc2C(=O)N(Cc2cc(C(F)(F)F)cc(C(F)(F)F)c2)[C@H]1c1ccc(CO)cc1 0.343
O=C1O[C@H](c2ccccc2)[C@H](c2ccccc2)N2[C@H]1[C@@H](C(=O)O)[C@]1(C(=O)Nc3ccc(C#CC4(O)CCCCCC4)cc31)[C@H]2c1ccc(OCCO)cc1 -0.151
CCCC[C@@H]1C[C@H]1[C@@H](NC(=O)c1ccc(-c2ccccc2)cc1)c1ccc(-c2ccccc2)cc1 -1.19
Cc1ccccc1C(O)C1C=CC2C(=O)N(C)C(=O)C2N1N1CCCCC1 (stereo unspecified) -0.495
Cc1cc(C)c(C(O)C2C=CC3C(=O)N(C)C(=O)C3N2Nc2ccccc2)c(C)c1 (stereo unspecified) -0.456
COc1ccc(C#Cc2ccc3c(c2)[C@]2(C(=O)N3)[C@H](C(=O)NC[C@H](O)c3ccccc3)[C@H]3C(=O)O[C@H](c4ccccc4)[C@H](c4ccccc4)N3[C@@H]2c2ccc(OCCO)cc2)cc1 -0.151
C=C(C(=O)CC[C@H](OC(C)=O)c1ccc(OCCO)cc1)C(C)C 0.204
CN(C)C(=O)[C@@]1(CCC(=O)OC(C)(C)C)N=C(c2ccc(OCCCO)cc2)O[C@H]1c1ccccc1 -0.353
[N-]=[N+]=NCc1ccccc1C[C@]1(C(=O)O)N=C(c2ccc(OCCCO)cc2)O[C@H]1c1ccccc1CN=[N+]=[N-] -0.717
COc1cc(CO)ccc1OC(C)=O 0.915
CC(C)=CCCC(C)=CC(O)C1C=CC2C(=O)N(c3ccccc3)C(=O)C2N1Nc1ccccc1 (stereo unspecified) -0.927
CC(C)c1ccc(NN2C(C(O)c3ccc(N(C)C)cc3)C=CC3C(=O)N(c4ccccc4)C(=O)C32)cc1 (stereo unspecified) 0.766
COCCOC(=O)N1C(=O)[C@@]2(c3cc(C#CCC(C(=O)OC)C(=O)OC)ccc31)[C@H](C(=O)N1CCCCCCC1)[C@H]1C(=O)O[C@H](c3ccccc3)[C@H](c3ccccc3)N1[C@@H]2c1ccc(OCCO)cc1 0.271
O=C1OCCC=C[C@H]2OC34C=CCN(Cc5ccccc5)C(=O)[C@H]3N(CCCCCCO)C(=O)[C@@H]4C12 (stereo partly specified) 0.653
Cc1ccc(S[C@]2(C(=O)NCCN3CCOCC3)CC(=O)N(Cc3cc(C(F)(F)F)cc(C(F)(F)F)c3)[C@@H]2c2ccc(CO)cc2I)cc1 1.09
CCCCCN1CC=CC23O[C@@H]4/C=C\CCC(C)OC(=O)C4[C@H]2C(=O)N(CCCCCO)[C@@H]3C1=O (stereo partly specified) 0.389
O=C1C2C=CC(C(O)c3cccs3)N(Nc3ccccc3F)C2C(=O)N1c1ccccc1 (stereo unspecified) 1.05
NCCCCCCNC(=O)[C@H]1C[C@H]2C(=O)NCC(=O)N2[C@H]1c1cccc(OCCO)c1 1.61
COC(=O)C(CC#Cc1ccc2c(c1)[C@]1(C(=O)N2)[C@H](c2ccc(OCCO)cc2)N2[C@H](c3ccccc3)[C@H](c3ccccc3)OC(=O)[C@H]2[C@@H]1C(=O)NC[C@H](O)c1ccccc1)C(=O)OC 0.869
CCCN1C(=O)[C@@]2(CCC(=O)OC(C)(C)C)N=C(c3ccc(OCCCO)cc3)O[C@H]2c2ccccc21 0.178
